In paper PMC4552634, “A New Set of Chemical Starting Points with Plasmodium falciparum Transmission-Blocking Potential for Antimalarial Drug Discovery” (PLoS ONE, 2015):
The whole screen tested about 13,000 compounds, of which about 3,200 (25%) showed an effect of 50% or more. The list shows a part of the results.

Each molecule was assayed on P. falciparum stage V gametocytes. Conditions: 48 h, 5 µM; inhibitor.
Set-up: BacTiter-Glo ATP luminescence viability of purified stage V gametocytes in 384-well plates, per cent inhibition versus DMSO

SMILES | % Inhibition
CN1CCC(C(=O)Nc2cccc(-c3ccc(-c4nc5ccc(C(F)(F)F)cc5[nH]4)cc3)c2)CC1 [TCMDC-132190] | 21.59%
NC1CCCN(Cc2cccc(-c3ccc(-c4nc5ccc(C(F)(F)F)cc5[nH]4)cc3)c2)C1 (centres unmarked) [TCMDC-133839] | 50.43%
Cc1cccc2nc(-c3ccc(-c4cccc(CNCCCN5CCCC5=O)c4)s3)[nH]c12.O=C(O)C(F)(F)F [TCMDC-132762] | -3.129%
Cc1cccc(CN2CCC(C(=O)Nc3ccc(-c4nc5ccccc5[nH]4)cc3)CC2)n1 [TCMDC-124614] | -28.63%
CO/C(=C\C=C\c1cc2cc(Cl)c(Cl)cc2[nH]1)C(=O)NC1CCN(CCOc2ccccc2)CC1 [TCMDC-139454] | 27.46%
O=C(Nc1cccc(-c2cccc(-c3nc4ccc(F)cc4[nH]3)c2)c1)c1csnn1 [TCMDC-136899] | 16.2%
COCCN1CCN(Cc2ccc(-c3cccc(-c4nc5ccccc5[nH]4)c3)cc2)CC1 [TCMDC-132559] | 86.66%
COc1ccc2oc(=O)c(C#N)c(O)c2c1 [TCMDC-131398] | -8.165%
COc1c(O)cc2oc(-c3ccc(O)cc3)cc(=O)c2c1O [TCMDC-123942] | 46.88%
Cc1ccc2nc(C)cc(NN=Cc3ccc(Cl)cc3)c2c1 [TCMDC-123976] | -8.095%
O=C(/C=C/c1ccc(Cl)c(Cl)c1)NCC1CCC(CN2CCC(c3c[nH]c4ccccc34)CC2)CC1 (stereo not drawn) [TCMDC-139484] | 1.039%
Cc1cnc(-c2ccc(NC(=O)N3CCc4cc5nccc(N6CCN7CCC[C@H]7C6)c5cc43)c3ccccc23)o1 [TCMDC-140052] | -7.754%
O=S(=O)(NCCN1CCCC1)c1ccc(-c2cccc(CNC3Cc4ccccc4C3)c2)cc1 [TCMDC-132215] | 70.89%
Cc1cccc(C)c1CNc1ccnc2cc(Br)ccc12 [TCMDC-132168] | -25.57%
O=C(CCCCCNC(=O)c1ccc(O)c(-c2ccc(Cl)c(Cl)c2)c1)NC1CCCCCC1 [TCMDC-140842] | -20.8%
CS(=O)(=O)c1ccc(-c2cnc(N)c(-c3cccc(CO)c3)c2)cc1 [TCMDC-133352] | 33.58%
CC(C)C[C@H](Nc1ccnc(NCC2CCCCC2)n1)C(=O)Nc1ccccc1 [TCMDC-134714] | -42.51%
CCCC(=O)NC(c1ccc(C(C)C)cc1)c1ccc2cccnc2c1O (centres unmarked) [TCMDC-123884] | 62.61%
O=C(Nc1cc(C(F)(F)F)cc(C(F)(F)F)c1)N1CCC(CCN2CCC(c3c[nH]c4ccccc34)CC2)CC1 [TCMDC-140189] | 108.5%
NC(=O)c1ccc(NCC(=O)Nc2cccc(-c3cccc(-c4nc5ccc(C(F)(F)F)cc5[nH]4)c3)c2)cc1 [TCMDC-132164] | -17.45%
CCN(CC)CCNc1cc(C)nc(/N=C(\N)Nc2ccc(Cl)cc2)n1 [TCMDC-137477] | 81.2%
CN(CCc1ccccn1)c1cccc2c1nc(-c1cccnc1)n2CCNCc1ccccc1 [TCMDC-133439] | -10.58%
Cc1cccc2[nH]c(-c3cccc(-c4cccc(NC(=O)c5csnn5)c4)c3)nc12 [TCMDC-136904] | 82.61%

SMILES | % Inhibition
CCOc1cc(C(=O)Nc2cccnc2)cc(Br)c1OCCC(C)C [TCMDC-123549] | 16.86%
Cc1cccc(OCC(=O)Nc2cccc(NC(=O)COc3cccc(C)c3)n2)c1 [TCMDC-123837] | 22.25%
CC(C)(C)CCN1CCC(CNC(=O)c2cc(-c3cccc(C(F)(F)F)c3)cs2)C1 (stereo not drawn) [TCMDC-134425] | 78.38%
CN(Cc1cccc(F)c1)C1CCCN(c2cc(NC(=O)c3ccccc3)ccn2)C1 (centres unmarked) [TCMDC-135013] | 1.109%
N=c1n(CCN2CCCCC2)c2ccccc2n1CC(=O)c1cccc([N+](=O)[O-])c1 [TCMDC-123516] | -26.88%
NOCCCOc1ccc(Cl)cc1 [TCMDC-123471] | 6.801%
CCCCCCOc1ccc2ccccc2c1CNCCCCCCNCc1c(OCCCCCC)ccc2ccccc12 [TCMDC-137963] | 142.3%
c1ccc(Cn2nnnc2-c2cccc(Nc3ccnc4cc(-c5nccs5)ccc34)c2)cc1 [TCMDC-138337] | 1.923%
CC(=O)OCCN1C(=O)c2ccc3c4c(ccc(c24)C1=O)C(=O)N(CCOC(C)=O)C3=O [TCMDC-123488] | 10.44%
Cc1cccc2[nH]c(-c3cccc(-c4cccc(NC(=O)C(C)CN(C)C)c4)c3)nc12 (centres unmarked) [TCMDC-137110] | -50.7%
Cc1cc(N(C)C2CCN(C)C2)nc(Nc2ccccc2Cl)n1 (centres unmarked) [TCMDC-137007] | 12.36%
Cc1[nH]c(C)c(-c2ccc(OCc3cccc(C(F)(F)F)c3)nc2)c(=O)c1Br [TCMDC-135656] | 74.31%
COc1ccc(C(=O)c2ccc3[nH]cc(C4=CCN(C)CC4)c3c2)cc1 [TCMDC-137276] | -3.804%
COc1ccc2nccc(N3CCN(CCNCc4ccc5c(n4)NC(=O)CO5)CC3)c2c1.Cl [TCMDC-141961] | 30.82%
O=C(NC1CCN(CCCOc2ccnc3cc(Cl)ccc23)C1)c1ccc(Br)cc1 (stereo not drawn) [TCMDC-136147] | -6.07%
COc1cccc(Nc2c(C(N)=O)cnc3ccc(-c4ccccc4)cc23)c1 [TCMDC-135227] | 39.19%
CC(=O)Nc1cccc(C(=O)Nc2cccc(-c3cccc(-c4nc5ccccc5[nH]4)c3)c2)c1 [TCMDC-132134] | -16.76%
NC(=NCCCCCCCCN=C(N)Nc1ccc(Cl)cc1)Nc1ccc(Cl)cc1 [TCMDC-131828] | 83.63%
O=C1OC2(CN1CC1CCN(Cc3ccc(-n4ccnc4)cc3)C1)c1ccccc1-c1ccccc12 (stereo not drawn) [TCMDC-136314] | 22.25%
CC(CCc1ccccc1)NCC(O)c1ccc2c3c(cccc13)S(=O)(=O)N2C (stereo not drawn) [TCMDC-131253] | 8.689%
CC(C)S(=O)(=O)N1CCN(Cc2ccc3c(c2)nc(NC(=O)c2ccsc2)n3C[C@H](O)c2ccccc2)CC1 [TCMDC-138569] | -9.312%
CCOc1cc(C=NNc2nc(C)cc(-n3nc(C)cc3C)n2)ccc1O [TCMDC-124094] | 92.61%
Nc1ccc(Oc2ccc(Cc3cnc(N)nc3N)cc2)cc1 [TCMDC-137904] | -3.731%

SMILES | % Inhibition
COc1ccc(C2CC(=O)C3=C(C2)NC(C)=C(C(=O)OC(C)C)C3c2ccccc2F)cc1OC (stereo not drawn) [TCMDC-124038] | 37.21%
c1ccc(-c2cc(NCc3cccc4ccccc34)c3[nH]ncc3n2)cc1 [TCMDC-139455] | 76.18%
CC1(C)N=C(N)N=C(N)N1OCCCc1ccc(Cl)cc1Cl [TCMDC-131692] | 4.93%
CCn1cc(CN2C(=O)C(c3ccccc3)(c3ccccc3)N=C2N)cn1 [TCMDC-136798] | 10.89%
COc1cc(N(Cc2ccc(F)cc2)C(=O)c2ccc(-c3ccccc3)cc2)ccc1OCCN1CCCC1 [TCMDC-140662] | 28.65%
CCCC(C)NC(=O)[C@H](Cc1ccccc1)NC(=O)c1ccc(O)c(-c2ccc(OC)cc2)c1 (some centres unmarked) [TCMDC-140800] | 19.41%
c1ccc2c(NCCc3c[nH]cn3)c3ccccc3nc2c1 [TCMDC-124424] | 5.484%
O=C(Nc1cccc(CN2CCCN(Cc3ccc(F)cc3)CC2)c1)c1cc2ccccc2s1 [TCMDC-141876] | 71.77%
CC1(C)N=C(N)N=C(N)N1OCCCCOc1ccccc1 [TCMDC-131658] | 4.25%
O=C(Nc1ccc(F)cc1)c1nc2ccccc2nc1Cl [TCMDC-124769] | 24.46%
CN(C)C(CNc1ncnc2cc(Cl)ccc12)Cc1ccccc1 (stereo not drawn) [TCMDC-124600] | -0.01557%
CCc1nc2nc(C)cc(Nc3cc(C)cc(C)c3)n2n1 [TCMDC-124402] | 51.49%
Cc1nnsc1C(=O)Nc1ccc(-c2ccc(-c3nc4ccccc4[nH]3)s2)cc1 [TCMDC-137077] | 0.7938%
COc1cccc(OC)c1C(=O)Nc1cccc(-c2nn3ccccc3c2-c2ccnc(Nc3cccc(F)c3)n2)c1 [TCMDC-135847] | -55.46%
Oc1cc2c(cc1CN1CCN(Cc3ccccc3F)CC1)CCC2 [TCMDC-125013] | -13.06%
O=[N+]([O-])c1ccc(C=NNc2nc(Nc3ccccc3)nc(Nc3ccccc3)n2)o1 [TCMDC-125802] | 108.2%
O=C(Nc1ccc(Oc2ccccc2)cc1)N1CCC(CN2CCC(c3c[nH]c4ccccc34)CC2)CC1 [TCMDC-140194] | 35.38%
O=C(Nc1ccc(-c2cccc(-c3nc4ccc(C(F)(F)F)cc4[nH]3)c2)cc1)c1cccnc1 [TCMDC-136926] | 86.45%
COc1nc(Nc2cccc(C)c2)nc(OC)n1 [TCMDC-124204] | -12.01%
COc1ccc(CNc2ncc(-c3ccsc3)c(-c3nccs3)n2)cc1OC [TCMDC-125369] | 23.78%
CS(=O)(=O)CCNCc1cccc(-c2cc3nccc(Nc4ccc(Oc5ccccc5)cc4)c3cc2Cl)c1 [TCMDC-138462] | -8.797%
CCOC(=O)c1ccc(NC(=O)N(Cc2ccc(-c3ccc(CN4CCNCC4)cc3)cc2)Cc2cccnc2)cc1 [TCMDC-139650] | 18.76%
